# Screening data (PubChem)
# In the library only some 32% were active in any assay of this set; here they are far more common.
# CYP2C9 inhib: blocks human cytochrome P450 2C9 | AID 777 | hit rate 20% among 96,000 | P11712 | CYP2C9 Supersomes, luciferin-H conversion, luminescence | inhibition, % at 5 µM;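 active = blocking of liver enzyme CYP2C9 beyond about 50% at 5 µM, limit read from the data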
# CYP2C19 inhib: inhibitors of human CYP2C19; inhibition, % at 5 µM; hit rate 21% among 96,000; CYP2C19 Supersomes, luciferin-H EGE luminescence, 30 min; P33261;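 active = CYP2C19 inhibition above a set limit at 5 µM in the primary screen, cut at about 50% in these data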;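 note: plate controls were negative control wells for no effect and 2.5 mM tranylcypromine positive control for full effect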
# Target sequence (P33261 whole entry, looked up): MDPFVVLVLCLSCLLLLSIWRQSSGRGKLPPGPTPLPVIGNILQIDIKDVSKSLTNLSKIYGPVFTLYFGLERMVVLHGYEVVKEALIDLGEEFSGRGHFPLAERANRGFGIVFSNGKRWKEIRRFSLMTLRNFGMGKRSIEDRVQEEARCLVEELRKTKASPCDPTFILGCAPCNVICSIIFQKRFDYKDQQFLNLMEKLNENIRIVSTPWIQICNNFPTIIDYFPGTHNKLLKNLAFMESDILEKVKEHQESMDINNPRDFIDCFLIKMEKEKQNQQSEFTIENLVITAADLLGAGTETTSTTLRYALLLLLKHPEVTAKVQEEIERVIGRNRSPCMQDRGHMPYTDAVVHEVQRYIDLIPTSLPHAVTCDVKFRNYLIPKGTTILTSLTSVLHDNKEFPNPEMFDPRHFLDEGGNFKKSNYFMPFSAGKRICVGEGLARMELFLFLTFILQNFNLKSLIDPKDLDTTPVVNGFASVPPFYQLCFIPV
# PostGolgi yeast: growth inhibition of a yeast mutant, post-Golgi transport screen | hit rate 0.9% among 98,000 | post-Golgi transport phenotypic cell assay | inhibition, % at 10 µM;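 note: yeast cells grown in 1536-well plates; yeast grown about 18 h at 30C before absorbance read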
# PostGolgi ctrl: inhibits growth of the yeast control strain | efflux-deficient yeast background strain, growth absorbance A615, 16 h | hit rate 5% among 98,000 | inhibition, % at 10 µM | AID 738
# CYP2C19 act: activators of human cytochrome P450 2C19 | recombinant CYP2C19, luciferin-H EGE luminescence; hits give high values; 0 = fully inhibited enzyme, 1 = untreated enzyme | activation factor at 5 µM | 96,000 tested, under 10 active | AID 1025;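 active = activation factor of at least 2 at 5 µM in the primary screen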;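 note: 0 = wells with 2.5 mM tranylcypromine and 1 = vehicle-only wells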
# CYP2C9 activ: increases human cytochrome P450 2C9 activity; P11712; recombinant CYP2C9, luciferin-H conversion, luminescence; hits give high values; factor 1 = untreated enzyme, 0 = blocked; activation factor at 5 µM; hit rate 1.4% among 96,000; AID 1024;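 active = activation factor of 2 or more for CYP2C9 at a 5 µM dose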;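 note: 0 = sulfaphenazole-blocked wells and 1 = vehicle-only wells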
# Numbers without * were called inactive; / = no result shown. Cut-off read from the data, not from the text of the source, unless noted: active = inhibition above about 30%; inactive = the rest.
SMILES,CYP2C9 inhib,CYP2C19 inhib,PostGolgi yeast,PostGolgi ctrl,CYP2C19 act,CYP2C9 activ
Cn1c(=O)oc2cc(S(=O)(=O)NCc3ccncc3)ccc21,81*,98*,0,0,0,0.2
CCC(=O)Nc1nnc(CSCc2ccccc2)s1,-3,27,9,-4,0.7,1
CN(C)c1nc(N)nc(CSc2nnnn2-c2ccc(C(=O)O)cc2)n1,-21,-4,6,9,1,1.2
Cc1ccc(N2C(N)=C(C#N)C(c3cccnc3)C3=C2CCCC3=O)cc1 (stereo not given),36,14,4,-5,0.9,0.6
CC(=O)Nc1ccc(C(=O)Nc2ccc(S(=O)(=O)NCC3CCCO3)cc2)cc1 (stereo not given),32,9,-9,3,0.9,0.7
O=C(NCCCn1ccnc1)c1cc(C2CC2)on1,59*,85*,-6,-6,0.1,0.4
O=C(Nc1cc2c(cc1Cl)OCCCO2)c1ccccc1,-46,5,-14,13,0.9,1.5
Cc1ccc(C)c(NC(=O)CS(=O)(=O)c2c[nH]c3ccccc23)c1,-212,70*,4,29,0.3,3.1*
COc1cccc(NC(=O)COC(=O)c2ccc(S(=O)(=O)NCc3ccco3)cc2)c1,86*,7,-5,1,0.9,0.1
COc1ccc(Nc2nc(N)nc(CSc3nncn3C)n2)cc1,13,4,0,19,1,0.9
COc1ccc(C2C(C(=O)NCc3ccccc3)=C(C)Nc3ncnn32)cc1OC (stereo not given),-12,-7,2,6,1.1,1.1
Cc1cc(C2C(C#N)=C(N)SC(N)=C2C#N)c(C)s1,2,92*,9,-1,0.1,1
COc1ccccc1CNC(=O)[C@@H]1CCCN1C(=O)C1CCN(S(=O)(=O)c2ccc(C)cc2)CC1,-37,9,-2,5,0.9,1.4
Cc1cc(=O)oc2cc(OC(C)C)ccc12,4,7,6,5,0.9,1
Cc1nc(NCCc2ccccc2F)c(C#N)c(C)c1[N+](=O)[O-],68*,26,15,18,0.7,0.3
Cc1nc(Oc2ccccc2)c2oc3ccccc3c2n1,20,57*,3,21,0.4,0.8
CCOC(=O)N1CCN(C(=O)CCc2ccc(S(=O)(=O)NCCc3ccccc3)cc2)CC1,78*,82*,-7,-1,0.2,0.2
CC1CN(C(=O)C(C)N2C(=O)c3ccccc3C2=O)CC(C)O1 (stereo not given),22,34,3,6,0.7,0.8
O=C(NCCOc1ccccc1)c1ncn[nH]1,-10,-4,-17,-5,1,1.1
C=CCCC(=O)Nc1nc(C)c(-c2csc(Nc3ccccc3OC)n2)s1,57*,17,0,4,0.8,0.4
Cc1ccc(/C=c2\sc3n(c2=O)CN(c2ccc(Br)cc2)CN=3)o1,62*,34,-1,8,0.7,0.4
CCOC(=O)c1oc2ccc3c(c2c1C)C(=O)CC1(CCN(C(=O)OCC)CC1)O3,51*,52*,-7,35*,0.5,0.5
O=C1CCCN1CCCNc1ncnc2c1cnn2-c1ccc(Cl)cc1,11,11,-3,38*,0.9,0.9
CCN(CC)S(=O)(=O)c1cccc(-c2nnc(SC(C)C(N)=O)n2CCc2ccccc2)c1 (stereo not given),56*,46,6,8,0.5,0.4
CCOC(=O)CSc1ncc(OC)c(Sc2ccc(OC)cc2)n1,84*,40,6,17,0.6,0.2
SMILES,CYP2C9 inhib,CYP2C19 inhib,PostGolgi yeast,PostGolgi ctrl,CYP2C19 act,CYP2C9 activ
CN1C(=O)C(C(=O)NC(C)(C)C)C2c3ccccc3OC13CCCCC23 (stereo not given),60*,58*,5,13,0.4,0.4
CCOC(=O)c1cccc(NC2c3ccccc3C(=O)N2Cc2ccco2)c1 (stereo not given),44,39,-6,9,0.6,0.6
Nc1nonc1-n1nnc(C(=O)O)c1-c1cccs1,84*,10,-3,13,0.9,0.2
Cn1nc(-c2ccc(Cl)cc2)c2cc(C(=O)NC3CC3)sc21,-1,4,5,8,1,1
O=S(=O)(NCCCCCNS(=O)(=O)c1ccc(F)cc1)c1ccc(F)cc1,73*,54*,-3,7,0.5,0.3
Cc1nn(-c2ccccc2)c(Oc2ccc(F)cc2)c1/C=N/n1cnnc1,60*,56*,0,8,0.4,0.4
O=C(Nc1ccon1)c1csc2c1CCCC2,-2,-2,17,32*,1,1
CCCC(=O)Nc1nc2ccc(S(=O)(=O)N3CCCCC3)cc2s1,/,/,7,3,/,/
CC(C)CNC(=O)NC(=O)CSc1nc2ccccc2n1CC(C)C,-8,47,-8,9,0.5,1.1
Cc1ccc2nc(NC(=O)CSc3ncnc4c3oc3ccccc34)sc2c1,27,22,-4,-2,0.8,0.7
CCOC(=O)c1cc(-c2ccco2)nc2c1c(C)nn2-c1ccccc1,29,-11,-9,15,1.1,0.7
O=C1C2ON(c3ccccc3)C(c3ccncc3)C2C(=O)N1c1ccccc1 (stereo not given),86*,100*,1,1,0,0.1
O=C(OCc1cc(=O)n2c(n1)sc1ccccc12)c1ccc2c(=O)n3c(nc2c1)CCC3,76*,29,/,/,0.7,0.2
CCCCOc1ccc(S(=O)(=O)NCc2csc(C)n2)cc1,30,41,5,2,0.6,0.7
CC(C)(C)NC(=O)c1ccc2c(c1)N(CC(=O)N1CCN(c3ccc(F)cc3)CC1)C(=O)C(C)(C)O2,60*,79*,4,8,0.2,0.4
Cc1ccc(-n2c(C)nc3c(cnn3-c3ccc(F)cc3)c2=O)cc1C,18,6,6,-4,0.9,0.8
O=C(C1CCN(Cc2ccccc2)CC1)N1CCCC1,/,/,-9,5,/,/
COc1cc(C(C#N)N2N=C(c3ccccc3)CC2c2ccccc2)ccc1O (stereo not given),58*,33,-8,12,0.7,0.4
CCOC(=O)C(CCCOc1cccc(CC)c1)C(=O)OCC,13,11,6,2,0.9,0.9
CCCN1CCC2(CC1)C(C#N)=C(N)Oc1c2sc2nc(C)cc(C)c12,17,6,-3,-6,0.9,0.8
COCCn1c(SCC(=O)N2CCCc3ccccc32)nnc1-c1ccco1,-6,48,14,7,0.5,1.1
COc1ccc(OC)c(S(=O)(=O)Nc2ccccc2SC)c1,/,/,1,12,/,/
